PubChem BioAssay (Tox21)
The source made the active and inactive calls. Calls come from the whole dose curve; as a rule, active = well fitted curve in the direction sought with a large enough effect in the repeat runs; inconclusive = weak or mixed curves; inactive = flat fitted curve, though single readings scatter.

Assay: qHTS assay to test for compound auto fluorescence at 460 nm (blue) in HEK293 cell free culture (AID 720681)
Conditions: cell-free medium, autofluorescence 405/460 nm (blue); series mostly up to 91.3 µM
Method in brief: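 Test compounds were pinned into cell-free culture medium (DMEM with 10% FBS) and fluorescence was read directly at Ex/Em 405/460 nm. Signals were expressed as fluorescence equivalents of triamterene, with DMSO vehicle as control.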
% is set by controls: 0 for no effect and ±100 for the full control effect.

Row | Compound | outcome | fluorescence, % of fluorescent control
1 | CCC(CC)CO | inactive | –
2 | CC1COc2ccccc2N1 (stereo not given) | inactive | –
3 | NCCS | inactive | –
4 | CC(C)(C)OC(=O)c1ccc(O)cc1 | inactive | –
5 | CC(C)OC(=O)CCCCC(=O)OC(C)C | inactive | –
6 | CC(C)CC(=O)O | inactive | –
7 | CCCCCCCCC1CCC(=O)O1 (stereo not given) | inactive | –
8 | Cc1cccc2nccnc12 | inactive | –
9 | CCCCCOC(=O)CCC | inactive | –
10 | CN1C(C)(C)CCCC1(C)C | inactive | –
11 | C[C@@H]1O[C@@H](O[C@@H]2[C@@H](O)[C@H](OCCc3ccc(O)c(O)c3)O[C@H](CO[C@@H]3O[C@H](CO)[C@@H](O)[C@H](O)[C@H]3O)[C@H]2OC(=O)/C=C/c2ccc(O)c(O)c2)[C@H](O)[C@H](O)[C@H]1O | inactive | –
12 | CCCCCCOc1ccccc1C(N)=O | inactive | –
13 | O=C(O)C(=O)Cc1ccccc1 | inactive | –
14 | O=C(NCCN1CCOCC1)c1ccc(Cl)cc1 | inactive | –
15 | Nc1ncnc(Nc2ccccc2)n1 | inactive | –
16 | C=C(C)C(=O)OCC(C)(C)COC(=O)C(=C)C | inactive | –
17 | BrCc1cccc(Oc2ccccc2)c1 | inactive | –
18 | c1ccc2nccnc2c1 | inactive | –

Row | Compound | outcome | fluorescence, % of fluorescent control
19 | COc1ccc(Br)c(C)c1 | inactive | –
20 | COC(=O)C1CC(=O)C(C(=O)OC)CC1=O (stereo not given) | – | 1.67% [at 3.72 µM] (inactive)
21 | CCOC(=O)CC(=O)c1ccccc1 | inactive | –
22 | Cc1c(I)c(=O)n(-c2ccccc2)n1C | inactive | –
23 | COc1ccc(S(=O)(=O)N2c3ccc(Cl)cc3[C@@](O)(c3ccccc3Cl)[C@H]2C(=O)N2CCC[C@@H]2C(N)=O)cc1OC | inactive | –
24 | O=C1c2ccccc2C(=O)C1c1ccccc1 | – | -0.0862% [at 18.6 µM] (inactive)
25 | BrCCCCCBr | inactive | –
26 | CC(C)C[C@H](NC(=O)CNC(=O)[C@H](Cc1ccc(O)cc1)NC(=O)[C@H](CO)NC(=O)[C@H](Cc1c[nH]c2ccccc12)NC(=O)[C@H](Cc1cnc[nH]1)NC(=O)[C@@H]1CCC(=O)N1)C(=O)N[C@@H](CCCN=C(N)N)C(=O)N1CCC[C@H]1C(=O)NCC(N)=O (stereo in doubt) | inactive | –
27 | CN(CCOc1ccc(NS(C)(=O)=O)cc1)CCc1ccc(NS(C)(=O)=O)cc1 | inactive | –
28 | O=C(c1ccc(O)cc1)c1ccc(O)c(O)c1O | inactive | –
29 | O=C(O)c1cc(Br)c(O)c(Br)c1 | inactive | –
30 | O=C1c2ccccc2C(=O)N1CCl | inactive | –
31 | NCCN1CCOCC1 | inactive | –
32 | Nc1ccc(S(=O)(=O)Nc2ccc(Cl)nn2)cc1 | inactive | –
33 | C=COCCOCCOCCOC=C | inactive | –
34 | OCCN(CCO)c1cccc(Cl)c1 | inactive | –
35 | CCOc1cc([N+](=O)[O-])c(OCC)cc1N1CCOCC1 | inactive | –

Assay: qHTS assay to test for compound auto fluorescence at 535 nm (green) in HEK293 cell free culture (AID 720682)
Conditions: cell-free medium, green autofluorescence 485/535 nm, stronger effect = higher value; series mostly up to 91.3 µM
Method in brief: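 Cell-free medium (DMEM, 10% FBS) receives compound or DMSO by pintool. Plate read directly at Ex 485/Em 535 nm. Signal converted to fluorescein equivalency.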

Row | Compound | outcome | activity change
36 | CCC(CC)CO | inactive | –
37 | CC1COc2ccccc2N1 (stereo not given) | inactive | –
38 | NCCS | inactive | –
39 | CC(C)(C)OC(=O)c1ccc(O)cc1 | inactive | –
40 | CC(C)OC(=O)CCCCC(=O)OC(C)C | inactive | –
41 | CC(C)CC(=O)O | inactive | –
42 | CCCCCCCCC1CCC(=O)O1 (stereo not given) | inactive | –
43 | Cc1cccc2nccnc12 | inactive | –
44 | CCCCCOC(=O)CCC | inactive | –
45 | CN1C(C)(C)CCCC1(C)C | inactive | –
46 | C[C@@H]1O[C@@H](O[C@@H]2[C@@H](O)[C@H](OCCc3ccc(O)c(O)c3)O[C@H](CO[C@@H]3O[C@H](CO)[C@@H](O)[C@H](O)[C@H]3O)[C@H]2OC(=O)/C=C/c2ccc(O)c(O)c2)[C@H](O)[C@H](O)[C@H]1O | inactive | –
47 | CCCCCCOc1ccccc1C(N)=O | inactive | –
48 | O=C(O)C(=O)Cc1ccccc1 | inactive | –
49 | O=C(NCCN1CCOCC1)c1ccc(Cl)cc1 | inactive | –
50 | Nc1ncnc(Nc2ccccc2)n1 | inactive | –
51 | C=C(C)C(=O)OCC(C)(C)COC(=O)C(=C)C | inactive | –
52 | BrCc1cccc(Oc2ccccc2)c1 | inactive | –
53 | c1ccc2nccnc2c1 | inactive | –

Row | Compound | outcome | activity change
54 | COc1ccc(Br)c(C)c1 | inactive | –
55 | COC(=O)C1CC(=O)C(C(=O)OC)CC1=O (stereo not given) | – | -0.0001% [at 3.72 µM] (inactive)
56 | CCOC(=O)CC(=O)c1ccccc1 | inactive | –
57 | Cc1c(I)c(=O)n(-c2ccccc2)n1C | inactive | –
58 | COc1ccc(S(=O)(=O)N2c3ccc(Cl)cc3[C@@](O)(c3ccccc3Cl)[C@H]2C(=O)N2CCC[C@@H]2C(N)=O)cc1OC | inactive | –
59 | O=C1c2ccccc2C(=O)C1c1ccccc1 | – | -0.148% [at 18.6 µM] (inactive)
60 | BrCCCCCBr | inactive | –
61 | CC(C)C[C@H](NC(=O)CNC(=O)[C@H](Cc1ccc(O)cc1)NC(=O)[C@H](CO)NC(=O)[C@H](Cc1c[nH]c2ccccc12)NC(=O)[C@H](Cc1cnc[nH]1)NC(=O)[C@@H]1CCC(=O)N1)C(=O)N[C@@H](CCCN=C(N)N)C(=O)N1CCC[C@H]1C(=O)NCC(N)=O (stereo in doubt) | inactive | –
62 | CN(CCOc1ccc(NS(C)(=O)=O)cc1)CCc1ccc(NS(C)(=O)=O)cc1 | inactive | –
63 | O=C(c1ccc(O)cc1)c1ccc(O)c(O)c1O | inactive | –
64 | O=C(O)c1cc(Br)c(O)c(Br)c1 | inactive | –
65 | O=C1c2ccccc2C(=O)N1CCl | inactive | –
66 | NCCN1CCOCC1 | inactive | –
67 | Nc1ccc(S(=O)(=O)Nc2ccc(Cl)nn2)cc1 | inactive | –
68 | C=COCCOCCOCCOC=C | inactive | –
69 | OCCN(CCO)c1cccc(Cl)c1 | inactive | –
70 | CCOc1cc([N+](=O)[O-])c(OCC)cc1N1CCOCC1 | inactive | –
